About 2,700 (4%) of roughly 68,000 compounds showed an effect of 50% or more. Many of the other results were omitted from the sample, so strong results are more common in it than they were.
Tested on: Plasmodium berghei
Experiment: Screen against P. berghei liver stage (PbLuc), transformed with Luciferase, at 2uM
Format: functional, HepG2
Settings: tested at 2 uM

SMILES	INHIBITION
CC(C)C(c1cccnc1)N(C)C(=O)Cc1ccc(O)cc1 (stereo not given)	39.44%
O=C(O)C1(Cc2ccc(F)cc2F)CCCN(Cc2ccncc2)C1 (stereo not given)	43.57%
OCCOCc1n[nH]c2c1CN(Cc1ccccn1)C2	2.69%
CCCS(=O)(=O)CC(=O)Nc1ccsc1	22%
COc1cc(N2CCOC(c3ccc(F)cc3)C2)ncn1 (stereo not given)	19.27%
Cc1cc(NCCC(=O)NC(C)C)nc(-c2ccncc2)n1	-1.96%
c1cnc(N2CCC(c3nccn3CC3CC3)CC2)nc1	18.81%
CCc1c(C)nc2cc(C3CCN(Cc4cccc(F)c4)C3)nn2c1O (stereo not given)	65.74%
COc1cc(C(=O)NC(C)C)nc2c(C)cc(F)cc12	35.91%
CCCc1nc(C(=O)N[C@H]2COC[C@@H]2N2CCN(C)CC2)cs1	-0.83%
Cc1nn(CCO)c(C)c1CNCc1cccnc1N(C)C	23.42%
OCC1(O)CCN(Cc2noc(-c3ccccc3)n2)CC1	26.3%
CSCC(C)(O)CNS(=O)(=O)c1ccc(Br)cc1 (stereo not given)	9.27%
Cc1nc(-c2ccccc2)sc1CNC1CCc2ncnn2C1 (stereo not given)	-21.39%
Cc1noc(C)c1CNc1cccc(C(=O)N2CCCC(O)C2)c1 (stereo not given)	-82.3%
Cn1cnnc1C1CCN(C(=O)CCCOc2ccccc2)CC1	23.31%
CC(=O)NCc1cc2n(n1)CCN(Cc1ccccc1OC(F)(F)F)C2	27.52%
Cc1nc(O)c2nnn(C[C@H]3CCCN3C(=O)C3CCCC3)c2n1	50.32%
Cc1cc(=O)n2ncnc2n1CC(O)c1cc(F)ccc1F (stereo not given)	6.97%
Cc1cc(C(=O)N2CCCS2(=O)=O)c(C)o1	-15.41%
CC(O)CN1CCN(Cc2coc(-c3ccccc3Cl)n2)CC1 (stereo not given)	-7.16%
O=C(CN1CCOC(CNc2cccnn2)C1)NCc1cccs1 (stereo not given)	-48.41%
COC1COC2(CCN(Cc3ccccc3C)CC2)C1 (stereo not given)	27.65%
CC(C)NC(=O)CC(C)NCc1ccc(F)cc1Cl (stereo not given)	40.64%
COc1ccc(NC(=O)C(c2cccc(F)c2)N2CCOCC2)cc1 (stereo not given)	26.65%

SMILES	INHIBITION
Cc1noc(CN(C)C2CCCN(Cc3noc(C4CC4)n3)C2)n1 (stereo not given)	-23.42%
Cc1ccc(CN[C@@H]2COC[C@H]2Cc2cc(C)no2)cc1	20.08%
CN(CCc1cccs1)CCc1nccs1	55.25%
CC(C)OCCn1nnnc1Cc1ccc(Br)cc1	-21.99%
NC(=O)c1cnn2c1NCC(CNCC1(c3ccccc3)CCCC1)C2 (stereo not given)	-181.66%
O=C1CCC[C@]2(CN(S(=O)(=O)N3CCCCC3)C[C@H]2c2cccnc2)N1	-0.64%
COc1cccc(N2CCN(CC[C@H](O)c3ccccc3)CC2=O)c1	61.75%
CCOCc1cc(CNC2CCCc3c2cnn3CC)ccc1OC (stereo not given)	57.81%
O=C(c1cccc(Oc2ccccc2)c1)N1CCCC(O)(CO)CC1 (stereo not given)	53.66%
CN(C)C1CCN(C(=O)NCc2ccc(Cn3cncn3)cc2)CC1	-8.87%
CC(=O)N1CCC2(CC1)COC(COCc1ccccn1)C2 (stereo not given)	53.55%
Cc1cnc(CN(C)CC2CCCN2c2cccnn2)cn1 (stereo not given)	47.72%
CCC(NCc1ccccc1)c1ccccc1OCC(=O)NC (stereo not given)	-3.09%
CN(C)C(=O)Cc1ccc(NC(=O)c2cn(C)nn2)cc1	29.87%
CN1CCOC(CNCc2cnc(C(C)(C)C)s2)C1 (stereo not given)	11.01%
Cc1ccc(CN2CCC3(CCCN3S(C)(=O)=O)CC2)s1	-26.46%
CCc1cc(C(=O)N2CCc3nc4c(C)csc4c(=O)n3CC2)on1	51.32%
CC(Cc1ccccc1F)NC(=O)CCC1=NC(=C2N=CN=N2)NO1 (stereo not given)	24.12%
COCCCC(=O)NS(=O)(=O)c1ccc2c(c1)OCCCO2	54.85%
Cn1cccc1C(=O)N[C@H]1CN(Cc2ccoc2)[C@@H]2CCCO[C@H]12	56.76%
CC(Cn1cccn1)NC(=O)NCc1cccnc1 (stereo not given)	61.3%
COCCN1CCN(Cc2coc(-c3ccccc3Cl)n2)CC1	11.9%
CNC(=O)c1cc2c(nc1NC(C)C)CCN(C(=O)NC(C)C)CC2	54.06%
Cc1nccc(CNC(=O)N2CCN(Cc3ccccc3)C[C@H]2C)n1	58.93%
COc1ccccc1CN1C[C@@H](F)[C@@H](OCc2nc3ccccc3[nH]2)C1	-6.21%

SMILES	INHIBITION
Cc1noc(-c2ccc(N3CCCC(C(=O)O)C3)nc2)n1 (stereo not given)	25.69%
CN(C)C(=O)CN1CCOCC2(CCN(CC3CCOC3)CC2)C1 (stereo not given)	82.53%
CCn1cc(CN2CCCN(C(=O)C3=NN(C)C(=O)CC3)CC2)cn1	59.73%
O=C(c1cccs1)N1CCCn2c(nc(CN3CCCC3)cc2=O)C1	13.38%
CCn1c(CC2CCN(S(=O)(=O)Cc3ccccc3)CC2)nn(C)c1=O	22.09%
O=C(O)c1cc(-c2cccs2)nc2c(Br)cnn12	-11.83%
N#Cc1ccc(C(=O)N2CC[C@H]3[C@@H]2CCC(=O)N3c2cccnc2)cc1	-11.44%
COc1ccc(CCN2CCOC(Cn3nc(C)nc3C)C2)cc1 (stereo not given)	34.97%
O=C1[C@@H]2CC[C@@H](CN(c3ncnc4ccsc34)C2)N1CC1CC1	62.51%
COCCN(Cc1ccncc1)C(=O)C1COc2ccccc2C1 (stereo not given)	33.9%
CCN1CC(C(=O)NCc2ccccc2-n2cccn2)CC1=O (stereo not given)	24.91%
CS(=O)(=O)CCN1CCSCC1c1ccc(Cl)cc1 (stereo not given)	5.28%
COc1ccnc(N2CCN(C(=O)c3csnn3)CC2)n1	36.66%
CCN(C)C(=O)c1cc(-c2cn(C(C)C)cn2)n2ccccc12	73.98%
N[C@H]1c2ccccc2C[C@@H]1NC(=O)C1CCN(Cc2ccco2)CC1	22.88%
CS(=O)(=O)c1cccc(C(N)c2ccccc2)c1 (stereo not given)	35.65%
Cn1cc(CC(CNC(=O)Nc2cccc(Cl)c2)C(N)=O)cn1 (stereo not given)	31.78%
Cn1ccnc1-c1nc(NC2CCCC2)ncc1-c1cccc(F)c1	14.3%
CC(CNC(=O)CCCc1ccccn1)c1ccsc1 (stereo not given)	18.85%
CCCc1cnc(C)nc1N1CCC(Cn2cc(CO)nn2)CC1	9.69%
c1cc(-c2nnc(C3CCCN(CC4CCCCC4)C3)o2)ccn1 (stereo not given)	29.48%
O=C(CC1Cn2ncnc2NC1=O)Nc1cccc(C(F)(F)F)c1 (stereo not given)	0%
O=C(CCN1CCCCO1)NC1CCCN(CC2CCCCC2)C1 (stereo not given)	-0.88%
Cc1noc(C(C)C)c1C(=O)NCCCN1CCCCCC1=O	77.68%
CC(C)COC1CC2(CCN(C(=O)Cc3ccccn3)CC2)C1	-9.07%

From ChEMBL document CHEMBL4513216, “Probing the Open Global Health Chemical Diversity Library for Multistage-Active Starting Points for Next-Generation Antimalarials” (ACS Infect Dis, 2020)
